Results published in PubChem BioAssay (NCATS).
A number with no mark means an inactive call. How the calls were made is not given here.
Potency means the concentration at half of the fitted maximal effect.

The compounds below were run on HIV-1 nucleocapsid protein NCp7 (binding to TG oligonucleotide) (assay: HIV Nucleocapsid (AID 346;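 further: potency is for inhibitors that block NC binding and lower polarization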)). Conditions: HIV-1 NC / fluorescein-TGTGTGTG probe, fluorescence polarization.
Procedure, shortened: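 Inhibition of nucleocapsid binding to single-stranded 5'-TGTGTGTG probe (10 nM) was measured by fluorescence polarization after 1 hr at room temperature with 100 nM protein under high-salt, zinc-containing, reducing conditions.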
In the case of COc1ccc(NC(=O)N2CC[C@@]3(CCCN(C(=O)c4ccncc4)C3)C2)cc1, the Potency is reported as > 20 µM. For COCCn1c(=O)c(C)nc2cnc(Nc3ccccc3)nc21, the Potency was > 20 µM. For COc1ccccc1-c1cncnc1NCc1cccc(C)c1, the Potency was > 20 µM. In the case of COc1cccc(-c2nc(NCc3ccccc3OC)c3ccccc3n2)c1, the Potency is reported as > 20 µM. With O=c1c(-c2ccc(F)cc2)nc2cnc(N3CCOCC3)nc2n1Cc1cccs1 the Potency was > 20 µM. With CS(=O)(=O)N1CCC2(CCCN(c3ncccn3)C2)CC1 the Potency was > 20 µM. In the case of COc1ccc(C(=O)N2CCC3(CCCN(C(c4ccccc4)c4ccccc4)C3)CC2)cc1, the Potency is reported as > 20 µM. With COc1ccccc1-c1ccc2ncnc(N3CCN(C)CC3)c2c1 the Potency was > 20 µM. In the case of COc1cccc(Nc2ncc3nc(C)c(=O)n(C)c3n2)c1, the Potency is reported as > 20 µM. With COc1ccc(-n2c(=O)c(C)nc3cnc(N4CCNCC4)nc32)cc1 the Potency was > 20 µM. With COc1ccc(C(=O)N2CCC3(CCCN(c4ccccc4)C3)CC2)cc1 the Potency was > 20 µM. For FC(F)(F)c1ccccc1-c1cc(NCc2ccccc2)ncn1, the Potency was > 20 µM. For COc1ncc2nc(-c3ccccc3)c(=O)n(CCc3ccccc3)c2n1, the Potency was > 20 µM. For COc1ccc(NC(=O)N2CC3(CCN(C(=O)c4ccncc4)CC3)C2)cc1, the Potency was > 20 µM. With COCCn1c(=O)c(-c2cccc(C#N)c2)nc2cnc(Oc3cccc(Cl)c3)nc21 the Potency was > 20 µM. With O=C(Oc1ccccc1)N1CCC2(CCCN(c3ccccc3)C2)CC1 the Potency was > 20 µM. Fc1ccc(Nc2ccnc(-c3ccc4c(c3)OCO4)n2)cc1 was tested, and the Potency was > 20 µM. In the case of COc1cccc(-c2nc(NCc3cccs3)c3ccccc3n2)c1, the Potency is reported as > 20 µM. With CCNc1ncc2nc(-c3ccccc3)c(=O)n(Cc3cccc(OC)c3)c2n1 the Potency was > 20 µM. COc1ccc(-n2c(=O)c(-c3ccccc3)nc3cnc(N4CCNCC4)nc32)cc1 was tested, and the Potency was > 20 µM. In the case of CS(=O)(=O)N1CCC2(CCCN(C(=O)Nc3ccccc3)C2)CC1, the Potency is reported as > 20 µM. With Cc1cnc(CNc2ncncc2-c2ccc3c(c2)OCO3)cn1 the Potency was > 20 µM. In the case of Cc1ccccc1-c1nc(N(C)C)c2ccccc2n1, the Potency is reported as > 20 µM. In the case of CS(=O)(=O)N1CCC2(CC1)CN(Cc1nccs1)C2, the Potency is reported as > 20 µM. With CC(C)NC(=O)N1CC[C@@]2(CCCN(C(=O)c3cc(C(F)(F)F)cc(C(F)(F)F)c3)C2)C1 the Potency was > 20 µM. With Cn1cccc1C(=O)N1CCC2(CCN(Cc3nccs3)CC2)CC1 the Potency was > 20 µM. For O=c1c(-c2ccccc2)nc2cnc(Nc3ccccc3)nc2n1Cc1cccs1, the Potency was > 20 µM. In the case of CN(C)c1ccc(-c2cncnc2Nc2ccccc2)cc1, the Potency is reported as > 20 µM. COc1ccccc1CNc1nc(-c2cccc(NS(C)(=O)=O)c2)nc2ccccc12 was tested, and the Potency was > 20 µM. For N#Cc1ccccc1-c1ccc2ncnc(NCc3cccs3)c2c1, the Potency was > 20 µM. With N#Cc1cccc(-c2nccc(-n3ccnc3)n2)c1 the Potency was > 20 µM. For c1ccc(Nc2nc(-c3cccnc3)nc3ccccc23)cc1, the Potency was > 20 µM. With COc1ccc2[nH]cc(CCNc3ncnc4ccc(-c5cccnc5)cc34)c2c1 the Potency was > 20 µM. In the case of COc1ccccc1-c1ccc2ncnc(Nc3ccccc3)c2c1, the Potency is reported as > 20 µM. In the case of CS(=O)(=O)N1CCC[C@@]2(CCN(C(=O)Nc3ccccc3)C2)C1, the Potency is reported as > 20 µM. For Cc1ccccc1-c1cncnc1NCc1ccccc1, the Potency was > 20 µM. With CN1CCN(c2ncc3nc(-c4ccccc4)c(=O)n(CCc4ccccc4)c3n2)CC1 the Potency was > 20 µM. For COc1ncc2nc(C)c(=O)n(-c3ccccc3)c2n1, the Potency was > 20 µM. With COc1ccc(C(=O)N2CCC3(CC2)CN(c2ccccn2)C3)cc1 the Potency was > 20 µM. In the case of Cc1nc2cnc(N3CCN(C)CC3)nc2n(Cc2cccs2)c1=O, the Potency is reported as > 20 µM.
